Measured values taken from PubChem BioAssay AID1159580 (chemical genetic matrix, 2015).
Screen size: about 5,500 compounds; about 2,000 (36%) were called active. Inconclusive results (about 18%) are left out. Cut-off read from the data, not from the text of the source: active = normalized growth mostly below about 0.91 (no sharp cut-off); inconclusive = no clear call, values can overlap the other calls; inactive = mostly above about 0.92. This is one part of the list.

Assay: chemical genetic growth profiling, strain panel (AID 1159580);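 note: tested at 20 µM; growth read once vehicle control cultures reached saturation at 30 °C; 1 = growth at the plate median or of vehicle wells; lower values mean less growth of the strain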
Conditions: S. cerevisiae deletion strains, growth OD

Measured: normalized growth

COc1ccc(-c2coc3cc(OC(C)=O)cc(OC(C)=O)c3c2=O)cc1
active: locus YDR334W, strain swr1, hits give low values 0.887 | locus YDR392W, strain spt3, hits give low values 0.576 | locus YHR142W, strain chs7, hits give low values 0.874 | locus YJL129C, strain trk1, hits give low values 0.861 | locus YNL071W, strain lat1, hits give low values 0.845
inactive: locus YAL021C, strain ccr4, hits give low values 0.964 | locus YAL026C, strain drs2, hits give low values 0.949 | locus YAL030W, strain snc1, hits give low values 0.958 | locus YBL061C, strain skt5, hits give low values 0.96 | locus YBR009C, strain hhf1, hits give low values 0.958 | locus YBR023C, strain chs3, hits give low values 0.967 | locus YBR171W, strain sec66, hits give low values 0.937 | locus YBR231C, strain swc5, hits give low values 0.957 | locus YBR279W, strain paf1, hits give low values 0.984 | locus YCL011C, strain gbp2, hits give low values 0.919 | locus YCL016C, strain dcc1, hits give low values 0.925 | locus YCL061C, strain MRC1, hits give low values 0.96 | locus YCL069W, strain vba3, hits give low values 0.953 | locus YCR088W, strain abp1, hits give low values 0.968 | locus YDL005C, strain med2, hits give low values 0.961 | locus YDL040C, strain nat1, hits give low values 0.983 | locus YDR001C, strain nth1, hits give low values 0.939 | locus YDR069C, strain doa4, hits give low values 0.92 | locus YDR137W, strain rgp1, hits give low values 0.871 | locus YDR159W, strain sac3, hits give low values 0.953 | locus YDR195W, strain ref2 1.01 | locus YDR297W, strain sur2, hits give low values 0.985 | locus YDR335W, strain msn5, hits give low values 0.967 | locus YEL003W, strain gim4, hits give low values 0.977 | locus YEL037C, strain rad23, hits give low values 0.972 | locus YEL061C, strain CIN8 (second series), hits give low values 0.965 | locus YER015W, strain faa2, hits give low values 0.951 | locus YER016W, strain bim1, hits give low values 0.972 | locus YER111C, strain swi4, hits give low values 0.968 | locus YER155C, strain BEM2 (second series), hits give low values 0.878 | locus YFR010W, strain ubp6, hits give low values 0.955 | locus YGL167C, strain pmr1, hits give low values 0.965 | locus YGL173C, strain kem1, hits give low values 0.922 | locus YGL227W, strain vid30, hits give low values 0.955 | locus YGL240W, strain doc1, hits give low values 0.961 | locus YGL253W, strain hxk2, hits give low values 0.925 | locus YHR013C, strain ard1, hits give low values 0.902 | locus YHR027C, strain rpn1, hits give low values 0.951 | locus YJL092W, strain hpr5, hits give low values 0.923 | locus YJL095W, strain BCK1 (second series), hits give low values 0.963 | locus YJL115W, strain asf1, hits give low values 0.914 | locus YJL154C, strain vps35, hits give low values 0.97 | locus YJL164C, strain tpk1, hits give low values 0.935 | locus YJL166W, strain qcr8, hits give low values 0.944 | locus YJL187C, strain SWE1, hits give low values 0.961 | locus YKL160W, strain elf1, hits give low values 0.988 | locus YKR026C, strain gcn3, hits give low values 0.965 | locus YKR091W, strain srl3, hits give low values 0.958 | locus YLL001W, strain dnm1, hits give low values 0.929 | locus YLL026W, hits give low values 0.967 | locus YLL041C, strain sdh2, hits give low values 0.963 | locus YLR027C, strain aat2, hits give low values 0.936 | locus YLR221C, strain rsa3, hits give low values 0.922 | locus YLR258W, strain gsy2, hits give low values 0.964 | locus YLR262C, strain YPT6 (second series), hits give low values 0.889 | locus YLR320W, strain mms22, hits give low values 0.927 | locus YLR342W, strain FKS1, hits give low values 0.968 | locus YLR357W, strain rsc2, hits give low values 0.981 | locus YLR370C, strain arc18, hits give low values 0.954 | locus YLR384C, strain iki3, hits give low values 0.968 | locus YML120C, strain ndi1, hits give low values 0.925 | locus YMR058W, strain fet3, hits give low values 0.935 | locus YMR125W, strain sto1, hits give low values 0.914 | locus YMR129W, hits give low values 0.966 | locus YMR205C, strain PFK2, hits give low values 0.91 | locus YMR231W, strain pep5, hits give low values 0.978 | locus YNL209W, strain ssb2, hits give low values 0.963 | locus YNL248C, strain rpa49, hits give low values 0.967 | locus YNL322C, strain KRE1 (second series), hits give low values 0.923 | locus YNR049C, strain mso1, hits give low values 0.954 | locus YOR001W, strain rrp6, hits give low values 0.971 | locus YOR070C, strain gyp1, hits give low values 0.972 | locus YOR080W, strain dia2, hits give low values 0.955 | locus YOR083W, strain WHI5, hits give low values 0.976 | locus YOR106W, strain vam3, hits give low values 0.928 | locus YOR265W, strain rbl2, hits give low values 0.963 | locus YOR270C, strain vph1, hits give low values 0.834 | locus YPL051W, strain arl3, hits give low values 0.959 | locus YPL078C, strain atp4, hits give low values 0.968 | locus YPL106C, strain sse1, hits give low values 0.913 | locus YPL240C, strain hsp82, hits give low values 0.956
